Screening results: PubChem BioAssay, National Center for Advancing Translational Sciences (NCATS)
ALOX12 inh: Primary qHTS assay for inhibitors of human arachidonate 12S-lipoxygenase (ALOX12): Round 2; Polyunsaturated fatty acid lipoxygenase ALOX12 (Homo sapiens), P18054; purified 12hLO, xylenol orange hydroperoxide absorbance; Potency, µM (highest dose often 108 µM), inactives show at the top dose activity change, negative = inhibition, most hits filed as inhibitors; actives 1.1% (n = 580,000); note: % is set by controls: 0 for no effect and ±100 for the full control effect
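Purified human 12hLO (150 nM final) in 25 mM Hepes, 0.01% Triton X-100, pH 7.0 was preincubated 15 min at room temperature with compound. Then 40 uM arachidonic acid was added, 30 min. Hydroperoxide was read by Fe-XO absorbance ratio 573/405 nm.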
BAZ2B inh: qHTS Assay for Inhibitors of BAZ2B; Bromodomain adjacent to zinc finger domain protein 2B (Homo sapiens), Q9UIF8; AlphaScreen BAZ2B-H3K14Ac peptide displacement; Potency, µM (titrated, usually from 114 µM), inactives show top-dose activity change, negative = inhibition, actives largely listed as inhibitors; actives 4.4% (n = 360,000); note: % is set by controls: 0 for no effect and ±100 for the full control effect; nearly all actives have a fitted effect of over 60% in size
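AlphaScreen displacement: compounds (up to 110uM) incubated 30 min at room temperature with a preformed 50 nM BAZ2B/50 nM biotinylated H3K14Ac peptide complex in PBS pH 7.4 with Tween-20. Donor and acceptor beads at 10 ug/mL final added, 20 min light-protected before reading.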
PLK1 PBD block: qHTS for Inhibitors of PLK1-PDB (polo-like kinase 1 - polo-box domain): Primary Screen; Potency, µM, for the others: max response, negative = inhibition, actives largely listed as inhibitors; Serine/threonine-protein kinase PLK1 (Homo sapiens), P53350; Plk1 PBD binding of FITC phosphopeptide, fluorescence polarization; AID 720504, 2013; actives 2.8% (n = 360,000); note: series mostly up to about 57 µM; % is set by controls: 0 for no effect and ±100 for the full control effect; nearly all actives have a fitted effect of over 65% in size
HP1b chromo inh: HTS for Inhibitors of HP1-beta Chromodomain Interactions with Methylated Histone Tails | Potency, µM (titrated, usually from 114 µM), without a hit: top-dose activity change, negative = inhibition, hits mostly inhibitors | Chromobox protein homolog 1 (Homo sapiens), P83916 | AlphaScreen HP1-beta / biotin-H3K9me3 peptide binding | actives 0.56% (n = 390,000); note: nearly all actives have a fitted effect of over 70% in size
Target sequence (P83916 whole entry, looked up): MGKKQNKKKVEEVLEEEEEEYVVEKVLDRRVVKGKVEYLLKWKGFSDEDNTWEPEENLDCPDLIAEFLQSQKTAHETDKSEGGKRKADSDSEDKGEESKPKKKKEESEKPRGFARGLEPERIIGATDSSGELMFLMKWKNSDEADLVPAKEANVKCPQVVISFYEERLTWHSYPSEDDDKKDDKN
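Compound inhibition of the preformed complex between 50 nM HP1-beta and 50 nM biotinylated H3K9me3 peptide was read by AlphaScreen. Buffer was PBS pH 7.4 with 0.01% Tween-20. Incubations ran 30 min at room temperature, with 10 ug/mL donor/acceptor beads.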
G9a inh: qHTS Assay for Inhibitors of Histone Lysine Methyltransferase G9a; G9a H3K9 monomethylation, AlphaScreen, 2 h; Potency, µM (top dose mostly 102 µM), for inactives: at the highest dose activity, negative = inhibition, most hits filed as inhibitors; actives 8.8% (n = 350,000); note: % is set by controls: 0 for no effect and ±100 for the full control effect; nearly all actives have a fitted effect of over 75% in size
Target sequence (Q96KQ7 913-1193 limits assumed): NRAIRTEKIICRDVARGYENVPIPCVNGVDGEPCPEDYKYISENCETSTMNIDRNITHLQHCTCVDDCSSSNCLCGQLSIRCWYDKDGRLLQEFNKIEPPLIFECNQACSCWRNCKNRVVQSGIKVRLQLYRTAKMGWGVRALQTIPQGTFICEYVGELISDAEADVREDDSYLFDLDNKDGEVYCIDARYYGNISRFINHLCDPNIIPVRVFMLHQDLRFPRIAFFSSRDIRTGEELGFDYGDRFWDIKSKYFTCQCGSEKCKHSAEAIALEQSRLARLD
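Enzyme 20 nM + cpd, 15 min RT; add b-H3K9 pep 500 nM / SAM 20 uM; 2 h RT; anti-H3K9me1 Ab 0.5 ug/mL + SA donor / anti-rabbit acceptor beads 20 ug/mL each, 10 min; AlphaScreen read.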
JMJD2A Tudor: qHTS Assay for Inhibitors of JMJD2A-Tudor Domain | Lysine-specific demethylase 4A (Homo sapiens), O75164 | AlphaScreen JMJD2A-Tudor / H3K4me3 peptide binding | Potency, µM (highest dose often 114 µM), inactives show top-dose activity change, negative = inhibition, hits mostly inhibitors | actives 4.4% (n = 390,000) | AID 504339, 2011; note: % is set by controls: 0 for no effect and ±100 for the full control effect; nearly all actives have a fitted effect of over 50% in size
* marks the source's active call; other numbers are inactive results; ? = inconclusive; · = no result shown; [ ] = remark or other dose. In the library only some 9% were active in any assay of this set; here they are far more common. Calls come from the whole dose curve; as a rule, active = well fitted curve in the direction sought with a large enough effect; inconclusive = small, poorly fitted or top-dose-only effect, or another doubt; inactive = no such curve, though single readings can be large; an effect the other way counts as inactive or inconclusive. Potency is the fitted concentration of half-maximal effect.

SMILES	ALOX12 inh	BAZ2B inh	PLK1 PBD block	HP1b chromo inh	G9a inh	JMJD2A Tudor
Cc1cc(-c2ccccc2N)n[nH]1	10.1%	?	-2.0%	18.9%	50.1µM*	-11.9%
COc1cc(CCC(=O)Nc2sccc2C#N)cc(OC)c1OC	13.7%	0.3%	-8.2%	16.0%	-33.7%	-6.4%
Cc1noc(C)c1-c1ccc(C(=O)NCc2ccccc2)c2occc12	?	·	-9.2%	·	·	·
Cc1cccc(C(=O)Nc2nnc(C3=COCCO3)o2)c1	3.5%	7.94µM*	6.3%	22.6%	7.1%	39.8µM*
Cn1c(=O)c2[nH]c(CN3CCN(Cc4ccccc4)CC3)nc2n(C)c1=O	?	-5.4%	-1.3%	9.4%	?	8.91µM*
CCOC(=O)c1cnc2ccc(C)cc2c1Nc1ccc(N(CC)CC)cc1	-4.0%	3.55µM*	·	10µM*	4.47µM*	12.6µM*
CCOc1ccc(NC(=O)CN(C)C(=O)c2ccc3nc(CC)c(CC)nc3c2)cc1OCC	?	0.3%	2.6%	16.6%	50.1µM*	-18.6%
CC1=CC(=O)C(C(C)C)=C/C1=N/OC(=O)c1cccc([N+](=O)[O-])c1	?	-10.2%	3.77µM*	-21.2%	-16.4%[59 µM]	-32.0%
O=S(=O)(CCN(CCS(=O)(=O)C(F)(F)F)CC1CCCO1)C(F)(F)F (stereo not given)	2.8%	-6.2%	26.7µM*	?	?	-26.7%
COc1ccc(-c2ccc3c(N)c(C(=O)c4ccc(OC)c(OC)c4)sc3n2)cc1	?	-26.3%	3.1%	8.4%	2.82µM*	?
NC(=O)/C=C/C(=O)Nc1ccc(Cl)cc1	-0.9%	-18.9%	-9.4%	-26.4%	11.2µM*	-35.3%
O=C(Cc1ccccc1F)Nc1nc(-c2ccc(F)cc2)cs1	-25.7%	10.7%	1.7%	28.1%	12.4%	-11.0%
O=C(COC(=O)C1(c2ccc(F)cc2)CCCC1)N1CCN(C(=O)c2ccco2)CC1	228.3%	4.8%	-8.8%	28.1%	8.5%	-15.6%
CCOc1ccc(C(=O)/C=C/c2ccccc2O)cc1	-1.4%	·	·	·	·	·
Cc1ccc(Sc2ccc(CO)cc2[N+](=O)[O-])cc1	?	?	-4.5%	-22.2%	-47.3%	?
CCCOc1ccc(C(=O)Nc2cc(-c3nn4c(C)nnc4s3)ccc2C)cc1	456.5%	3.0%	?	12.4%	-38.5%	39.8µM*
CCN(CC)CCOC(=O)C(Cc1ccco1)Cc1cccc2ccccc12 (stereo not given)	0.0%	·	1.3%	?	·	12.6µM*
N#Cc1ccccc1Sc1ccccc1C(=O)OCC(=O)N1CCN(C(=O)c2ccco2)CC1	-22.0%	3.7%	-11.5%	19.3%	?	-11.5%
CN1C(=O)NC2(O)C(=O)c3ccccc3C12O (stereo not given)	-7.1%	-0.6%	2.67µM*	?	14.9%[59 µM]	?
N#Cc1ccc(CN2CCN(C(=O)c3cn(Cc4ccccc4)nc3-c3cccnc3)CC2)cc1	-21.2%	1.2%	-12.3%	27.5%	?	-14.9%
CCOC(=O)c1c(N)sc2c1CCSC2	37.5%	?	0.0%	-9.9%	50.1µM*	-33.2%
CC(=O)Nc1ccc(C=CC=Cc2cccc([N+](=O)[O-])c2)cc1	?	·	0.0%	?	·	79.4µM*
CN(C)S(=O)(=O)c1ccc(NC(=O)N2CCN(c3ccccc3Cl)CC2)cc1	7.1%	6.9%	-11.2%	29.2%	24.3%[59 µM]	-5.3%[57.1 µM]
C=CCc1cc(OC)ccc1OCCOCCN1CCc2ccccc2C1	?	56.2µM*	-9.2%	?	11.2µM*	0.891µM*
CCCCNC(=S)NCCN1CCN(C(=S)NCCCC)CC1	-1.1%	-36.7%	-5.2%	32.9%	-0.4%	-12.7%
SMILES	ALOX12 inh	BAZ2B inh	PLK1 PBD block	HP1b chromo inh	G9a inh	JMJD2A Tudor
CCCC#Cc1ccc2c(c1)O[C@@H](CN(C)Cc1ccc3c(c1)OCO3)[C@H](C)CN([C@@H](C)CO)S2(=O)=O	?	·	-8.5%	·	·	·
Cc1oc(-c2ccc(F)cc2)nc1CN(Cc1ccccn1)CC1CCCO1 (stereo not given)	-0.3%	-13.7%	29.9µM*	?	0.9%	20µM*
COC(=O)c1ccc(N2C(=O)CC(Sc3n[nH]c(C)n3)C2=O)cc1 (stereo not given)	-0.6%	0.3%	3.36µM*	0.2%	2µM*	-3.4%[11.4 µM]
CC(C)C(Br)C(=O)Nc1ccccc1F (stereo not given)	8.5%	·	·	·	·	·
O=C(O)c1cccnc1SCc1cccc(C(F)(F)F)c1	-20.0%	·	·	·	·	·
Cc1ccccc1S(=O)(=O)NC1OC(=O)C(Oc2ccccc2)=C1Br (stereo not given)	?	?	?	11.9%	50.1µM*	-20.1%
CCN1CCC(=NNC(=O)c2ccco2)CC1	2.6%	6.7%	-9.4%	72.1%	44.7µM*	4.6%[11.4 µM]
COc1ccccc1Nc1cc2cc(Br)ccc2c(=O)[nH]1	8.91µM*	·	-16.3%	12.2%	·	?
CCOC(=O)C1=C(O)c2ccccc2C(=O)/C1=C\c1ccc(CC)cc1	?	20µM*	2.99µM*	-71.3%	5.62µM*	22.4µM*
O=C(CSC1=NCCS1)NCc1ccco1	0.0%	6.4%	2.99µM*	-12.5%	12.3%[12.7 µM]	17.8µM*
Cc1noc([C@@H]2CN(Cc3ccccc3OC(C)C)C[C@H]2CO)n1	36.7%	·	·	·	·	·
Cc1cccc(N2CCN(C(=O)c3cnc4c(C)cccn4c3=O)CC2C)c1 (stereo not given)	0.1%	-0.9%	·	16.7%	-15.8%[59 µM]	2.0%
O=C(/C=C/c1ccc(Cl)cc1)NC(=S)Nc1ccc(C(=O)O)cc1	?	50.1µM*	29.9µM*	?	?	22.4µM*
COc1ccc(C2C(C#N)=C(N)Oc3cc(C)n(Cc4ccc5c(c4)OCO5)c(=O)c32)cc1 (stereo not given)	-13.9%	·	·	·	·	·
COc1cc(C(C[N+](=O)[O-])c2c(C)[nH]c3ccccc23)ccc1O (stereo not given)	?	39.8µM*	?	-35.8%	?	?
CC1(C)CC(NC(=S)Nc2ccccc2)CC(C)(CNC(=S)Nc2ccccc2)C1 (stereo not given)	28.2µM*	·	·	·	·	·
